Assay results from publication PMC7862700, “An all-to-all approach to the identification of sequence-specific readers for epigenetic DNA modifications on cytosine”.

Target: T1, ETV3 (Homo sapiens, UniProt P41162-2 1-143)
T1 sequence: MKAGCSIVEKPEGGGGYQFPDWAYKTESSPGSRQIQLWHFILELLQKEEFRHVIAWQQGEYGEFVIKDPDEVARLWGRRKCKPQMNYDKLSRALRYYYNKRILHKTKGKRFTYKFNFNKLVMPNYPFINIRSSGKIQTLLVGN
Assay: DAPPL (digital affinity profiling via proximity ligation, sequencing); 10 mM Tris-HCl pH 7.5, 50 mM NaCl, 1 mM DTT, 4% glycerol, room temperature, 30 min; GST-TFs on glutathione beads, 16-mer random dsDNA library, 0.1% formaldehyde crosslink after washing; high values mean tight binding
Conditions: protein: recombinant; tags: N-terminal GST; dsDNA, one strand shown
Summary of the method: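 Beads coated with glutathione captured GST-fused human transcription factors that had been expressed in yeast, and the factors were then given DNA barcodes and pooled with a tag-only sample. The pools were incubated with 200 nmole of a random double-stranded 16-mer DNA library in Tris/NaCl/DTT/glycerol buffer for 30 min at room temperature, washed, crosslinked with 0.1% formaldehyde and proximity-ligated with BsaI/T4 ligase at 37 °C for 1 h. PCR amplification and Illumina NextSeq500 sequencing came last. Binding signal is each hexamer's read frequency for a factor divided by its frequency for the tag-only sample.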

Point of comparison: TGATGG, binding signal 1.2 fold enrichment (6-mer frequency, TF over GST control). Against it:
- AGTATT — lower, 1.19 fold enrichment (6-mer frequency, TF over GST control)
- GCTCTC — higher, 1.48 fold enrichment (6-mer frequency, TF over GST control)
- AAAAAT — higher, 1.29 fold enrichment (6-mer frequency, TF over GST control)
- TCGACC — higher, 1.27 fold enrichment (6-mer frequency, TF over GST control)
- ACAGCT — lower, 1.14 fold enrichment (6-mer frequency, TF over GST control)
- TGATGC — higher, 1.67 fold enrichment (6-mer frequency, TF over GST control)
- CCTATA — higher, 1.36 fold enrichment (6-mer frequency, TF over GST control)
- TAAGTT — higher, 1.27 fold enrichment (6-mer frequency, TF over GST control)
- TTACGG — lower, 1.17 fold enrichment (6-mer frequency, TF over GST control)
- TTGATA — higher, 1.25 fold enrichment (6-mer frequency, TF over GST control)
- GCTTTC — higher, 1.25 fold enrichment (6-mer frequency, TF over GST control)
- AATGTT — higher, 1.61 fold enrichment (6-mer frequency, TF over GST control)
- TAATTT — higher, 1.24 fold enrichment (6-mer frequency, TF over GST control)
- CCTTGA — lower, 1.19 fold enrichment (6-mer frequency, TF over GST control)
- GTTCTT — lower, 1.09 fold enrichment (6-mer frequency, TF over GST control)
- CCGAAT — lower, 1.12 fold enrichment (6-mer frequency, TF over GST control)
- CCATAA — higher, 1.25 fold enrichment (6-mer frequency, TF over GST control)
- CTCTCA — higher, 1.43 fold enrichment (6-mer frequency, TF over GST control)
- AAATAA — higher, 1.31 fold enrichment (6-mer frequency, TF over GST control)
- ACTCTG — higher, 1.27 fold enrichment (6-mer frequency, TF over GST control)
- TCTCGT — lower, 1.03 fold enrichment (6-mer frequency, TF over GST control)
- TTAACT — higher, 1.22 fold enrichment (6-mer frequency, TF over GST control)
- ATGAAA — lower, 1.1 fold enrichment (6-mer frequency, TF over GST control)
- GCGATG — higher, 1.28 fold enrichment (6-mer frequency, TF over GST control)
- ACTAAC — higher, 1.24 fold enrichment (6-mer frequency, TF over GST control)
- ATCTCT — higher, 1.25 fold enrichment (6-mer frequency, TF over GST control)
- ACTAGC — lower, 1.15 fold enrichment (6-mer frequency, TF over GST control)
- TATTCA — higher, 1.23 fold enrichment (6-mer frequency, TF over GST control)
- TTTTAT — higher, 1.45 fold enrichment (6-mer frequency, TF over GST control)
- GTTATT — the same, 1.2 fold enrichment (6-mer frequency, TF over GST control)
- TTCTAC — higher, 1.41 fold enrichment (6-mer frequency, TF over GST control)
- GCTTCT — higher, 1.4 fold enrichment (6-mer frequency, TF over GST control)
- AGTGCT — higher, 1.56 fold enrichment (6-mer frequency, TF over GST control)
- ATCGAT — lower, 1.15 fold enrichment (6-mer frequency, TF over GST control)
- TCTCAG — higher, 1.43 fold enrichment (6-mer frequency, TF over GST control)
- CTTCTG — higher, 1.28 fold enrichment (6-mer frequency, TF over GST control)
- GCTCTA — lower, 1.1 fold enrichment (6-mer frequency, TF over GST control)
- ACTTTA — lower, 1.19 fold enrichment (6-mer frequency, TF over GST control)
